HCMV inh – inhibitors of human cytomegalovirus | actives 4.5% (n = 410,000) | HFF cells, HCMV-luciferase reporter, 72 h; stronger effect = lower value | activity change, negative = inhibition, % at 57.5 µM; in the data active = activity change below about -60%; inconclusive = no clear call, values can overlap the other calls; inactive = above about -39%
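Cell-based, HFFs, 1000 cells/well, 16 h 37C; cpds in DMSO + HCMV-luc, MOI 1 PFU/cell; 72 h 37C; OneGlo luminescence after 5 min RT; norm. to buffer vs Salinomycin 10uM.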
LASV entry inh – inhibitors of Lassa virus binding or cell entry; Lassa virus pseudotype entry inhibition, cell reporter; Potency, µM (series often up to 37.9 µM), hits mostly inhibitors; actives 1.2% (n = 300,000); calls by dose curve; tested in HEK293 cells; note: nearly all actives have a fitted effect of over 50% in size
VACV mCherry inh – vaccinia inhibition (mCherry reporter); Vaccinia virus mCherry reporter infection, fluorescence; Potency, µM (series often up to 36.5 µM), hits mostly inhibitors; actives 0.63% (n = 310,000); AID 720579; calls by dose curve; tested in A549 cells; note: nearly all actives have a fitted effect of over 35% in size
VACV Venus inh – vaccinia inhibition (Venus reporter). Vaccinia virus Venus reporter expression, fluorescence. Potency, µM (titrated, usually from 36.5 µM), hits mostly inhibitors. actives 0.46% (n = 330,000). AID 720580; calls by dose curve; tested in A549 cells; note: nearly all actives have a fitted effect of over 30% in size
MARV entry inh – blocks Marburg virus binding to or entry into cells. Marburg virus pseudotyped entry inhibition, cell reporter. Potency, µM (highest dose often 37.8 µM), usual class: inhibitors. actives 1.8% (n = 300,000). AID 540276; calls by dose curve; tested in HEK293 cells
FMDV inh – blocks foot and mouth disease virus; Potency, µM (series often up to 57.9 µM), actives largely listed as inhibitors; FMDV antiviral cell-based qHTS; actives 1.2% (n = 410,000); calls by dose curve; tested in HEK293T cells; note: read-out not given here; nearly all actives have a fitted effect of over 45% in size
Numbers stand for hits; . = inactive; ? = inconclusive; / = no result shown; [ ] = remark or other dose. Shown are actives, neighbours in structure and some others; about 6.5% of the full set was active somewhere.

SMILES	HCMV inh	LASV entry inh	VACV mCherry inh	VACV Venus inh	MARV entry inh	FMDV inh
Cc1ccccc1NC(=O)COC(=O)c1ccccc1OCC(=O)Nc1ccc(Br)cc1	/	/	.	.	/	/
Cc1ccc(SCC(=O)Nc2ccccc2C(=O)N2CCOCC2)cc1	-71	.	.	.	?	.
O=C(Cn1ncc(Cl)c(Cl)c1=O)N1CCN(Cc2ccccc2)CC1	-83	/	/	/	/	?
COC1=C(OC)C(Cl)=C(CC2C(=O)OC(C)(C)OC2=O)CC1	/	/	/	/	.	/
O=C(c1ccccc1)C(c1ccccc1)[n+]1csc2ccccc21 (stereo not given)	/	/	.	.	/	/
N#CCCn1c(=O)c(-c2ccccc2)nc2cnc(N3CCNCC3)nc21	/	/	/	/	/	.
O=C(Nc1ccncc1)Nc1cccc(C(F)(F)F)c1	-80	/	/	/	/	.
Cc1cc2c(cc1NS(=O)(=O)c1ccc(NC(=O)CC(C)C)cc1)n(C)c(=O)c(=O)n2C	.	.	.	.	/	.
CCc1ccc(NC(=O)CSc2nc3ccccc3c(=O)n2CCCC(=O)N2CCCC2)cc1	-66	26µM	/	/	9.2µM	.
COC(=O)C1CC23C=CCN4CCC5(c6ccccc6NC15C2C)C43 (stereo not given)	-84	?	13µM	?	?	.
O=C(OC1Cc2c(O)cc(O)cc2OC1c1cc(O)c(O)c(O)c1)c1cc(O)c(O)c(O)c1 (stereo not given)	/	/	.	.	/	.
Cc1c(O)ccc2c(CN3CCN(Cc4ccccc4)CC3)cc(=O)oc12	-62	/	/	/	/	?
CS(=O)(=O)c1ccc(-c2cccc3c2OC(CNC(=O)c2cc(C4CC4)[nH]n2)C3)cc1 (stereo not given)	/	/	.	.	/	.
COc1ccc2c(c1)Cc1sc(NC(=O)c3cccc(Cl)c3)nc1-2	.	.	?	?	/	?
COc1ccc(C(NC(=O)COc2ccc(C#N)cc2)c2ccc(OC)cc2)cc1	/	/	.	.	/	/
CCCC(=O)Nc1ccc(C2C(=O)c3ccccc3C2=O)cc1	.	.	.	.	?	10µM
O=C(NCc1ccncc1)c1cnn(-c2ncc3c(n2)-c2ccccc2CC3)c1C1CC1	/	/	.	.	/	.
O=C(NCCc1ccc(Cl)cc1)c1ccc2c(c1)N(Cc1ccc(F)cc1Cl)C(=O)CS2	-64	?	.	?	.	.
CCN(CC)CCCOc1cc2nc(N3CCCN(C)CC3)nc(NC3CCN(C)CC3)c2cc1OC	/	/	7.1µM	10µM	/	/
CN(C)CCNC(=O)/C(=C/c1ccc(-c2ccc(Cl)cc2Cl)o1)NC(=O)c1ccccc1	?	?	?	11µM	6.3µM	?
CCCCC/C=C\C\C=C/C=C/C=C/[C@@H](SC[C@H](N)C(=O)O)[C@@H](O)CCCC(=O)O	/	/	.[0.293 µM]	.[0.293 µM]	/	.[0.463 µM]
Cc1cccc(S(=O)(=O)N2[C@@H]3c4cccc(=O)n4C[C@H]2[C@H](CO)[C@H]3C(=O)N(C)C)c1	.	/	/	/	/	/
COc1ccc(NC(=O)C(=O)c2cc(C)n(-c3ccc(C)cc3)c2C)cc1Cl	?	.	.	.	.	.
CCCN1CNc2c(c(=O)[nH]c(=S)n2CCC)C1	/	/	.	.	/	/
O=S(=O)(Nc1cccc2cccnc12)c1ccc(S(=O)(=O)N2CCCC2)cc1	-85.9	8.2µM	.	.	?	/
SMILES	HCMV inh	LASV entry inh	VACV mCherry inh	VACV Venus inh	MARV entry inh	FMDV inh
CS(=O)(=O)N(CC(=O)N1CCN(c2cccc(Cl)c2)CC1)C1CCCCC1	.	.	?	.	.	?
COc1ccc(CN2CCN(c3ncc(C(=O)Nc4ccccc4)o3)C2=O)cc1	.	/	/	/	/	/
Nc1nc(NCc2ccc(Cl)c(Cl)c2)c2[nH]cnc2n1	/	/	.	.	/	/
Cc1ccc(NC(=S)NNc2ncc(C(F)(F)F)cc2Cl)cc1	.	?	?	?	?	?
COc1ccc(Cn2c(C(=O)O)c(CNCCc3cc(OC)ccc3OC)c3ccc(C)cc32)cc1	-105	?	.	.	/	.
CC(=O)N1CC(C)Sc2ccc(S(=O)(=O)NCCc3ccc(C)cc3)cc21 (stereo not given)	?	/	/	/	/	.
CCC(C)NC(=O)c1c(N)n(/N=C/c2cccnc2)c2nc3ccccc3nc12 (stereo not given)	.	.	/	/	26µM	.
OC1(c2ccc3c(c2)CN(Cc2nccs2)CCO3)CCN(c2ccccc2F)CC1	/	/	.	.	/	.
Cc1cccc(C(=O)Nc2ccc(NC(=O)c3cccc(C)c3)cc2)c1	.	/	.	.	/	.
CCOC(=O)c1ccc2ncc(C(=O)OCC)c(Nc3ccc(N4CCOCC4)cc3)c2c1	?	?	.	?	7.9µM	?
CC1(C)C2CCC(C2)C1C/C=N/NC(N)=S (stereo not given)	-73	.	?	.	?	?
COc1ccc2cc(-c3cn4c(n3)sc3cc(F)ccc34)c(=O)oc2c1	.	.	.	.	/	.
COC(=O)c1[nH]c2ccc(C)cc2c1NC(=O)CN1CCN(c2ccc(F)cc2)CC1	-83	13µM	?	.	?	25µM
Cc1nn(-c2ccccc2)c(C)c1C(=O)OCC(=O)Nc1ccccc1	.	.	.	.	.	.
CN(C)c1cccc(C(=O)NCC2Cc3cccc(-c4cncnc4)c3O2)c1 (stereo not given)	/	/	.	.	/	.
O=C(Nc1nc(-c2ccc3ccccc3c2)cs1)C1CCN(S(=O)(=O)c2cccs2)CC1	-75	?	.	.	.	?
O=C(CN1CCOCC1)NN=Cc1ccc([N+](=O)[O-])o1	.	/	.	.	/	.
CCC(=O)N1c2ccccc2CC1C(=O)NCCc1ccccc1OC (stereo not given)	.	?	.	.	/	.
CCc1cccc(C)c1NS(=O)(=O)c1c(C(=O)N2CCC(C)CC2)c(C)n(C)c1C	.	.	.	.	/	.
CC(=O)N1c2ccc(S(=O)(=O)NCC3CCC(C(=O)Nc4cccc(F)c4)CC3)cc2CC1C (stereo not given)	-77	?	.	?	/	20µM
COCCN1C(=O)c2[nH]nc(-c3ccccc3O)c2C1c1ccc(Cl)c(Cl)c1 (stereo not given)	.	?	.	.	.	.
O=C(Nc1ccc(C(=O)N2CCN(c3cccc(Cl)c3)CC2)cc1)c1nsc2ccccc12	.	?	.	.	/	.
O=C(Nc1ccc(N2CCCCCC2)cc1)c1cccc(S(=O)(=O)N2CCOCC2)c1	-74	?	.	.	?	?
CC(=O)N1c2ccc(S(=O)(=O)N3CCCCC3)cc2CC1C(=O)Nc1ccc(F)cc1C (stereo not given)	-79	.	.	.	?	.
COc1c(-c2ccc(O)c(O)c2)oc2cc(O)cc(O)c2c1=O	.	/	.	.	/	.
COc1ccc(C(=O)Nc2ccc(NC(=O)c3ccccc3)cc2)cc1S(=O)(=O)N1CCOCC1	?	/	.	.	?	.
COc1ccccc1CCC(=O)Nc1ccc2c(c1)c(=O)n(C)n2-c1cccs1	-83.7	/	?	?	/	.

High-throughput results from PubChem BioAssay.
